A selection: hits, their analogues and other compounds. The true share with any hit is near 5.7%.
DRD3 agonist – agonists of human D3 dopamine receptor; P35462; D3R DiscoveRx beta-arrestin cells, luminescence, 90 min; max activation, %; 410,000 compounds, 0.58% hits; AID 652048; in the data active = max activation above about 30%; also: 0% is about no effect
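Agonist-mode cell screen: cells plated at 1500/well and incubated overnight at 37 °C, then exposed to library compounds for 90 min at 37 °C. Detection reagent was added for 30–60 min at room temperature, and luminescence was read.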
HEK293 tox – cytotoxicity in counter-screen for GLP-1R inverse agonists. 410,000 compounds, 0.13% hits. Potency, µM (doses to about 38.3 µM), for the others: at the top dose activity change, negative = inhibition, actives largely listed as inhibitors. AID 624418. HEK293 cAMP-luciferase reporter cells, luminescence, 24 h;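 also: loss of luciferase light is scored as toxicity; potency is read from the fitted curve at half-maximal effect; % is scaled to controls: 0 for no effect and ±100 for the full control effect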
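Seeding density was 200 cells/uL; after overnight-length (12 h) culture, 23 nL compounds went on for 24 h at 37 °C. Readout used a luciferase detection reagent, luminescence taken after 12 min at room temperature.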
GLP1R inv ag – acts as inverse agonist at human GLP-1 receptor. P43220. HEK293 GLP-1R CRE-luciferase, luminescence, 24 h; GLP-1R form is constitutively active. Potency, µM (top dose mostly 38.3 µM), for the others: at the highest dose activity change, negative = inhibition, usual class: inhibitors. 410,000 compounds, 1.6% hits. AID 624417; also: potency is read from the fitted curve at half-maximal effect; % is scaled to controls: 0 for no effect and ±100 for the full control effect; nearly all actives have a fitted effect of over 55% in size
Target sequence (P43220 whole entry, looked up): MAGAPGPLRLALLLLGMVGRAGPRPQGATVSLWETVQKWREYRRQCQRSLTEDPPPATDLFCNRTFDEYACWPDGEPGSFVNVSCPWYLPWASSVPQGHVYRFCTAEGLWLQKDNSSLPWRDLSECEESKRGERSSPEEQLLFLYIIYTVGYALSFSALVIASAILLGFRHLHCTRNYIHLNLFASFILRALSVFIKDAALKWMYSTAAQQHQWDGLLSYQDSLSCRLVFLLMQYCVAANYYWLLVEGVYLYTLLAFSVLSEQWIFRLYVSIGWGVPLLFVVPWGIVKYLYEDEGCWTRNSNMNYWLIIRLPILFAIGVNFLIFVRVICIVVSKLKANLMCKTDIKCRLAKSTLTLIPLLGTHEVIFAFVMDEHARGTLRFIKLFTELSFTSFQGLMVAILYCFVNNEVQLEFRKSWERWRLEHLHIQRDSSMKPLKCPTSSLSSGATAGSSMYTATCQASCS
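qHTS in 1536-well format: reporter HEK293 cells expressing constitutive GLP-1R activity in DMEM + 10% Nu serum, 24 hr with compounds at 37 deg C, luminescence read after 12 min with detection reagent.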
GLP-1R agonist – activates the human GLP-1 receptor; 380,000 compounds, 0.007% hits; P43220; HEK293 GLP-1R CRE-luciferase, luminescence, 4-6 h; cells express a hypersensitive GLP-1R form; Potency, µM (titrated, usually from 45.6 µM), inactives show at the top dose activation, hits mostly activators; AID 624172; also: potency is read from the fitted curve at half-maximal effect; % of control where 0% means no effect
D3 antag – blocks the human D3 dopamine receptor; P35462; D3R cells, DiscoveRx beta-arrestin luminescence, antagonist mode; active compounds read low; max response, negative = inhibition, %; 360,000 compounds, 2.5% hits; AID 652054; in the data active = max response below about -50%; inconclusive = no clear call, values can overlap the other calls; also: % is scaled to controls: 0 for no effect and ±100 for the full control effect
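Cells plated overnight at 1500 cells/well, then exposed to library compounds with dopamine controls for 90 minutes at 37 degrees C. DiscoveRx reagent added for 30–60 minutes at room temperature; luminescence read, quantitative HTS format.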
ClpP mod – qHTS Assay for Activators of ClpP. purified B. subtilis ClpP, FRET peptide cleavage, 20 min. Potency, µM (highest dose often 57.5 µM), without a hit: at the highest dose activity change, negative = active. ATP-dependent Clp protease proteolytic subunit (Bacillus subtilis (strain 168)), P80244. 340,000 compounds, 1.9% hits; active = well fitted falling curve with a large enough effect; inconclusive = small, poorly fitted or top-dose-only effect; inactive = no such curve, though single readings can be large or run the other way; also: potency is read from the fitted curve at half-maximal effect; the source files actives as falling curves though it sought activators and does not explain the sign; nearly all actives have a fitted effect of over 65% in size
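Buffer: 100 mM Tris/HCl pH8, 100 mM KCl, 0.05% low protease BSA, 2.5% glycerol, 0.01% Tween-20. ClpP 10 microg/mL final; 20 min RT; delta FRET normalized to ADEP and DMSO controls.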
* marks the source's active call; other numbers are inactive results. Unless noted, calls follow the shape of the dose curve; as a rule, active = well fitted curve in the direction sought with a large enough effect; inconclusive = small, poorly fitted or top-dose-only effect, or another doubt; inactive = no such curve, though single readings can be large; an effect the other way counts as inactive or inconclusive.

`O=C(CN1C2CCCC1CC(NC(=O)c1ccccc1)C2)Nc1ccccc1C(F)(F)F` (centres undefined) gave DRD3 agonist 5, HEK293 tox -7%, GLP1R inv ag 2µM*, GLP-1R agonist 13% and D3 antag 23.
For O=C(Cc1c(F)cccc1Cl)NNC(=O)c1ccncc1 the results were DRD3 agonist 2, HEK293 tox -9%, GLP1R inv ag 10%, GLP-1R agonist -3%, D3 antag 12 and ClpP mod 0%.
For Cc1cccc2nc(-c3ccccc3)nc(N3CCC(O)(c4ccc(Cl)cc4)CC3)c12 the results were DRD3 agonist -10, HEK293 tox -3%, GLP1R inv ag 3.5µM*, GLP-1R agonist -12%, D3 antag inconclusive and ClpP mod 14µM*.
O=[N+]([O-])c1ccccc1/C=N\N1CCN(Cc2ccccc2Cl)CC1 was read as DRD3 agonist -14, HEK293 tox 2%, GLP1R inv ag -26%, GLP-1R agonist -1%, D3 antag 0 and ClpP mod 0%.
O=C(N/N=C1\CCCc2c1[nH]c1ccc(Cl)cc21)c1ccncc1 was read as DRD3 agonist -15, HEK293 tox inconclusive, GLP1R inv ag 7.1µM*, GLP-1R agonist 0%, D3 antag -13 and ClpP mod -2%.
`Cc1ccc2oc(C(=O)Nc3nnc(C)s3)c(C)c2c1` gave DRD3 agonist 1, HEK293 tox 9%, GLP1R inv ag 23%, GLP-1R agonist 0%, D3 antag 4 and ClpP mod -1%.
NCc1ccccc1Sc1ccccc1CO was read as DRD3 agonist -15 and GLP-1R agonist 8%.
For COc1ccc(-c2cc(C(F)(F)F)nc(N3CCCCC3)n2)cc1OC the results were DRD3 agonist 11, HEK293 tox 8%, GLP1R inv ag 13%, GLP-1R agonist 0%, D3 antag 26 and ClpP mod 35µM*.
For Cc1ccc2nc(/C(C#N)=C\c3ccc([N+](=O)[O-])o3)[nH]c2c1 the results were DRD3 agonist 26, HEK293 tox 2%, GLP1R inv ag 15%, GLP-1R agonist 10%, D3 antag -27 and ClpP mod 0%.
`COc1ccc2c(CC(=O)Nc3c(C)n(C)n(-c4ccccc4)c3=O)coc2c1` gave DRD3 agonist 6, HEK293 tox -1%, GLP1R inv ag 13%, GLP-1R agonist 9%, D3 antag -1 and ClpP mod -2%.
COc1ccc2c(c1)c(CCNNC(=O)C(C)(C)C)c(C)n2C(=O)c1ccc(Cl)cc1 was read as DRD3 agonist -10, HEK293 tox inconclusive, GLP1R inv ag 10µM*, GLP-1R agonist 5%, D3 antag 27 and ClpP mod 1%.
Screening Cc1ccc2c(c1)C(=O)C(=O)N2CCCOc1ccccc1 returned DRD3 agonist -7, HEK293 tox -9%, GLP1R inv ag inconclusive, GLP-1R agonist 10%, D3 antag -50* and ClpP mod -1%.
For COC(=O)C1(Cc2cc(-c3ccc(OC)cc3OC)no2)CCN(C(=O)OC(C)(C)C)CC1 the results were DRD3 agonist 77*, HEK293 tox -7%, GLP1R inv ag inconclusive, GLP-1R agonist -5%, D3 antag -13 and ClpP mod 0%.
Cc1cc(C)cc(OCCSc2nc3ccc(NC(=O)c4cccs4)cc3s2)c1 was read as DRD3 agonist 0, HEK293 tox 7%, GLP1R inv ag 10µM* and ClpP mod 0%.
CCc1nc(N2CCOCC2)c(C#N)c2c1CCCC2 was read as DRD3 agonist 1, HEK293 tox -10%, GLP1R inv ag inconclusive, GLP-1R agonist 16%, D3 antag 9 and ClpP mod 95%.

High-throughput results from PubChem.
